# Data: PubChem BioAssay (NCATS)
# Values joined by “and” are separate entries in the source; they are usually repeats but may differ in a detail not shown here. Equal entries are not always repeated. Records with an inconclusive call do not appear. Active and inactive are the calls of the source. Unless noted, calls follow the shape of the dose curve; as a rule, active = well fitted curve in the direction sought with a large enough effect; inconclusive = small, poorly fitted or top-dose-only effect, or another doubt; inactive = no such curve, though single readings can be large; an effect the other way counts as inactive or inconclusive.
# Assays:
# [1] = biological target: Peroxisome proliferator-activated receptor alpha (Homo sapiens) (UniProt Q07869); test: qHTS assay for small molecule agonists of the peroxisome proliferator-activated receptor alpha (PPARalpha) signaling pathway (AID 651778); details: PathHunter PPARalpha complementation, chemiluminescence, 6 h; stronger effect = higher value; also: % of control where 0% means no effect
# Summary of the method: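 Chemiluminescence from complemented enzyme reported PPARalpha activation in cells after 6 hr of compound treatment at 37 C. The detection reagent was incubated for 60 min at room temperature, and compounds were scored as agonists.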
# [2] = biological target: Nuclear receptor ROR-gamma (Homo sapiens) (UniProt P51449); test: qHTS assay for small molecule antagonists of the retinoid-related orphan receptor gamma (ROR-gamma) signaling pathway (AID 651802); details: ROR-gamma antagonist cell reporter assay; series mostly up to 92.2 µM;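 also: CHO cells with doxycycline-induced ROR-gamma expression; luciferase reporter luminescence driven by ROR response element; % is scaled to controls: 0 for no effect and ±100 for the full control effect; nearly all actives have a fitted effect of over 60% in size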
# Summary of the method: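 CHO, TET-inducible ROR + RORE-LUC reporter, 1536-well qHTS. Compound pinned, doxycycline added, 16hr 37C/5% CO2. ONE-Glo, 30 min RT, luminescence; signal drop scored as antagonism.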
# [3] = qHTS assay for small molecule agonists of the antioxidant response element (ARE) signaling pathway measured by Nrf2-dependant transcriptional activity - cell viability counter screen (AID 720653; active = well fitted curve in the direction sought with a large enough effect in the repeat runs; an effect the other way counts as inactive or inconclusive; also: % is scaled to controls: 0 for no effect and ±100 for the full control effect); details: ARE-bla HepG2 viability, CellTiter-Glo ATP luminescence, 16 h; max response: stronger effect = lower value
# Summary of the method: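 Cytotoxicity counter screen: intracellular ATP quantified by CellTiter-Glo luminescence in the same ARE-bla HepG2 plates, after 16 h compound exposure and a 2 h beta-lactamase substrate step.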
# [4] = qHTS Assay for Identifying Gametocytocidal Compounds (AID 743244);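 also: % is scaled to controls: 0 for no effect and ±100 for the full control effect; actives lower the fluorescent signal which means gametocytes are killed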; details: P. falciparum 3D7 stage III-V gametocytes, alamarBlue, 72 h; max response: stronger effect = lower value
# Summary of the method: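 In this qHTS viability screen, late-stage 3D7 gametocytes are incubated with compound for 72 h, then with alamarBlue for 24 h; reduced resorufin fluorescence marks killing.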
# [5] = qHTS assay for cell viability of HEK293 cells (AID 743288); details: ATP luminescence (CellTiter-Glo), 18 h; max response: stronger effect = lower value; also: % is scaled to controls: 0 for no effect and ±100 for the full control effect; nearly all actives have a fitted effect of over 50% in size
# Summary of the method: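 HEK293 parental, 2,000 cells/well; ≥5 h pre-incubation 37 C; pintool compound addition; 18 h, 37 C; CellTiter-Glo 30 min RT; luminescence read.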
# [6] = qHTS profiling of the MIPE4 collection as inhibitors of Plasmodium falciparum (3D7) proliferation (AID 743344; call rule not given here;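 also: scaled between DMSO vehicle wells and 0.29 µM artemisinin as full inhibition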); details: P. falciparum 3D7 in erythrocytes, SYBR Green DNA fluorescence, 72 h; at 28.5 µM (top of the series) unless noted
# Summary of the method: (§1)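 Erythrocytes infected with P. falciparum (0.3% parasitemia, 2.5% hematocrit) incubated with compounds 72 h at 37 C, 5% CO2. Lysis with saponin/Triton buffer containing SYBR Green I, overnight at room temperature in the dark; DNA fluorescence (485/535 nm) normalised to 0.29 uM artemisinin and DMSO.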
# [7] = qHTS profiling of the MIPE4 collection as inhibitors of Plasmodium falciparum (DD2) proliferation (AID 743345; call rule not given here); details: P. falciparum Dd2 in erythrocytes, SYBR Green DNA, 72 h; at 28.5 µM (top of the series) unless noted
# Summary of the method: as §1
# [8] = qHTS profiling of the MIPE4 collection as inhibitors of Plasmodium falciparum (DD2) proliferation (Rep 2) (AID 743346; call rule not given here); details: P. falciparum Dd2 in erythrocytes, SYBR Green DNA, 72 h; at 28.5 µM (top of the series) unless noted
# Summary of the method: as §1
# [9] = qHTS profiling of the MIPE4 collection as inhibitors of Plasmodium falciparum (HB3) proliferation (AID 743347; call rule not given here;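 also: plate controls were DMSO vehicle wells for no effect and artemisinin wells for full effect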); details: P. falciparum HB3 in erythrocytes, SYBR Green DNA, 72 h; at 28.5 µM (top of the series) unless noted
# Summary of the method: as §1
# [10] = High-throughput drug toxicity screening in the BPDCN cell line Gen2.2 (AID 1224824; call rule not given here;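 also: cells exposed to compounds for 48 h before reading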); details: Gen2.2 BPDCN cells; at 45.8 µM (top of the series) unless noted
# Summary of the method: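 Seed 500 exponentially growing Gen2.2 cells/well; add compounds by pin tool; incubate 48 h, 37 °C, 5% CO2; add CellTiter-Glo, 15 min RT; read luminescence. % activity vs DMSO (100%) and bortezomib (0%).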
# [11] = biological target: Tyrosine-protein kinase Yes (Homo sapiens) (UniProt P07947); test: qHTS for small molecule inhibitors of Yes1 kinase: Primary Screen (AID 686947); details: Yes1 kinase biochemical qHTS inhibition; series mostly up to 76.9 µM;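 also: plate controls were DMSO with enzyme for no effect and no-enzyme DMSO wells for full effect; nearly all actives have a fitted effect of over 60% in size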
# Summary of the method: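 Yes1 (4 nM) preincubated 20 min with compound, then 60 min room-temperature reaction with 0.1 mM ATP and 0.3 mg/mL poly(E4Y) in pH 7.5 Tris, 10 mM MgCl2. ADP measured by ADP-Glo luminescence, normalised to enzyme/no-enzyme controls.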
# [12] = qHTS for small molecule inhibitors of Yes1 kinase: Counter Assay (AID 686950); details: series mostly up to 76.9 µM;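 also: no kinase present so only ADP-Glo detection of a fixed ADP amount is tested; luminescence from ADP-Glo reporting ADP in a fixed ATP and ADP mixture; 0% = DMSO wells with ATP plus ADP and -100% = ATP-only wells without ADP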
# Summary of the method: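 Luminescence read-out from ADP-Glo quantifies a fixed ADP amount (0.02 mM ADP with 0.08 mM ATP) after 60 min at room temperature; signal is normalized between DMSO wells with ATP/ADP and with 0.1 mM ATP alone.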
# [13] = qHTS for compounds that reverse cellular toxicity of Amyloid beta (A-beta) peptide in yeast: LOPAC Validation Assay (AID 720559); details: yeast expressing A-beta; series mostly up to 46.1 µM;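 also: plate controls were DMSO for no effect and equimolar ferric chloride plus clioquinol rescue for full effect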
# Summary of the method: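 Medium dispensed, compounds pinned, A-beta yeast suspension added; plates held at 30 C for 48 hr; absorbance measured at 600 nm to gauge growth; values scaled between DMSO and FeCl3/clioquinol (equimolar) controls.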
# [14] = qHTS for Activators of Parkin Expression: LOPAC Validation Assay (NLuc Reporter) (AID 720572;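 also: 0% = DMSO and 100% = positive control compound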); details: Parkin promoter NanoLuc reporter cells, luminescence, percent of positive control, DMSO as zero; series mostly up to 46.1 µM
# Summary of the method: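 Parkin promoter-driven FLuc/NLuc neuronal reporter cells; 24 h plating, 7-pt dose response, 24 h at 37 C/5% CO2; FLuc then NanoLuc reagent, 10 min each, luminescence; DMSO/positive control normalized.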
# [15] = biological target: T1, Hexokinase-4 (Homo sapiens) + Glucokinase regulatory protein (Homo sapiens) (UniProt P35557+Q14397); test: qHTS assay for inhibitors of recombinant human GCK-GKRP interaction: Diaphorase-coupled assay (AID 743205); details: G6PDH/diaphorase resorufin fluorescence; series mostly up to 57.5 µM
# Summary of the method: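 25 mM Hepes pH 7.6, 5 mM glucose, 0.4 mM ATP, 4 U/ml G6PDH; 10 nM each GST-GCK/FLAG-GKRP. Kinetic fluorescence read, 1/min × 30 min. Normalized: DMSO ± enzyme = max/min.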
# [16] = biological target: T1, Hexokinase-4 (Homo sapiens) + Glucokinase regulatory protein (Homo sapiens); test: qHTS assay for inhibitors of recombinant human GCK-GKRP interaction: ADP-Glo assay (AID 743206); details: ADP-Glo luminescence, 60 min, 0% = vehicle-only wells with enzyme present; series mostly up to 76.9 µM;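 also: plate controls were DMSO plus enzyme for no effect and no enzyme for full effect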
# Summary of the method: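 GST-GCK and FLAG-GKRP (15 nM each in the dispensed mix, with 2 uM S6P) react with 0.4 mM ATP and 5 mM glucose (final) in Hepes pH 7.6 for 60 min at room temperature. ADP is measured by ADP-Glo luminescence.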
# [17] = biological target: T1, Hexokinase-4 (Homo sapiens) + Glucokinase regulatory protein (Homo sapiens); test: qHTS assay for inhibitors of recombinant human GCK-GKRP interaction: HTRF assay (AID 743207); details: recombinant GCK-GKRP HTRF binding, 60 min, with sorbitol-6-phosphate; series mostly up to 57.5 µM;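 also: 0% = DMSO with GCK present and -100% = DMSO wells lacking GCK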
# Summary of the method: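 5 nM GST-GCK + 5 nM FLAG-GKRP + 2 uM S6P, pH 7.1 buffer (25 mM Hepes, 2 mM MgCl2, 25 mM KCl, 1 mM DTT, Tween/BSA); pin-transferred cpd; anti-FLAG XL665/anti-GST K; 60 min RT; HTRF.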
# [18] = qHTS profiling for inhibitors of Plasmodium falciparum (DD2) proliferation (AID 743323; call rule not given here); details: lower = more inhibition; at 28.7 µM (top of the series) unless noted
# Summary of the method: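 Parasite DNA quantified by SYBR Green fluorescence (ex 485, em 535 nm) after saponin/Triton lysis and overnight dark incubation. Cultures: 0.3% parasitemia, 2.5% hematocrit, 72 h, 37 C; data scaled between DMSO and 0.29 uM artemisinin.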
# [19] = qHTS profiling for inhibitors of Plasmodium falciparum (HB3) proliferation (AID 743324); details: Plasmodium falciparum HB3 blood-stage proliferation; at 28.7 µM (top of the series) unless noted;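 also: 100% = DMSO vehicle wells and 0% = artemisinin-treated control wells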
# Summary of the method: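 P. falciparum HB3 grown in erythrocytes (0.3% parasitemia, 2.5% hematocrit final) with compound for 72 h at 37 C, 5% CO2. Parasite DNA detected by SYBR Green after saponin/triton lysis overnight; normalized to 0.29 uM artemisinin and DMSO.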
# [20] = qHTS assay for small molecule agonists of the antioxidant response element (ARE) signaling pathway measured by Nrf2-dependant transcriptional activity (AID 720636; active = well fitted curve in the direction sought with a large enough effect in the repeat runs; an effect the other way counts as inactive or inconclusive; also: % of control where 0% means no effect); details: ARE-luc HepG2, Nrf2 luciferase reporter, 16 h; series mostly up to 92.4 µM
# Summary of the method: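 Quantitative HTS format in HepG2 cells stably expressing an ARE-luciferase reporter; 16 hr compound treatment at 37 C, luciferase signal detected with ONE-Glo.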
# T1 sequence (P35557 whole entry, looked up): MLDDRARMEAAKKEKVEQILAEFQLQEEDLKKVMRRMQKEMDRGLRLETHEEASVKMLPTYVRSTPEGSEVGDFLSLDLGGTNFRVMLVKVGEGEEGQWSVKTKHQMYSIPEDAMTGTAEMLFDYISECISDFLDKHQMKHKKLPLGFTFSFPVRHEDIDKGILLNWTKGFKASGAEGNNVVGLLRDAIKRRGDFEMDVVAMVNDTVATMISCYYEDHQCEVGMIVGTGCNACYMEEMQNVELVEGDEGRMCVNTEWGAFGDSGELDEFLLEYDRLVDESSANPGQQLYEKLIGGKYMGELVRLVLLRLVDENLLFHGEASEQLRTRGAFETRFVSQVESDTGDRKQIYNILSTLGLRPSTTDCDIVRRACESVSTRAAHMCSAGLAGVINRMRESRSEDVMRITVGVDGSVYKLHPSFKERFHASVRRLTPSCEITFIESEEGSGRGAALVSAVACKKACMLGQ
# T1 sequence (Q14397 whole entry, looked up): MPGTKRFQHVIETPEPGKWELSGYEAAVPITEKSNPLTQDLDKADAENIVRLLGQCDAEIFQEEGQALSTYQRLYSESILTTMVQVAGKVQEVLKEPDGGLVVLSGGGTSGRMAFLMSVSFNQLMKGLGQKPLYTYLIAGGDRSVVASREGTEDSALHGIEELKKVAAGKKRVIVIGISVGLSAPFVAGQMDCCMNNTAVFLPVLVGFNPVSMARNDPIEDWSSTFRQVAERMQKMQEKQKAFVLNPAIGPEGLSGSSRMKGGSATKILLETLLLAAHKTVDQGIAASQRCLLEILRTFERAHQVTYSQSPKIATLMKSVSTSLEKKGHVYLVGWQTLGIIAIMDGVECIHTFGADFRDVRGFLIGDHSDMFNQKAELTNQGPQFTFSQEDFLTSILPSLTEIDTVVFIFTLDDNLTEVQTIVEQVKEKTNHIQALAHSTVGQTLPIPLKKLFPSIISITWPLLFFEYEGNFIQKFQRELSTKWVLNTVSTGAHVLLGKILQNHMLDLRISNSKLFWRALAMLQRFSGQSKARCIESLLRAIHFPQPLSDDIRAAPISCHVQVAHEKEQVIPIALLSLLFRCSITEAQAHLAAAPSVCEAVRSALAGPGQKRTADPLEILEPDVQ
# Sequence of Tyrosine-protein kinase Yes (Homo sapiens) (P07947 whole entry, looked up): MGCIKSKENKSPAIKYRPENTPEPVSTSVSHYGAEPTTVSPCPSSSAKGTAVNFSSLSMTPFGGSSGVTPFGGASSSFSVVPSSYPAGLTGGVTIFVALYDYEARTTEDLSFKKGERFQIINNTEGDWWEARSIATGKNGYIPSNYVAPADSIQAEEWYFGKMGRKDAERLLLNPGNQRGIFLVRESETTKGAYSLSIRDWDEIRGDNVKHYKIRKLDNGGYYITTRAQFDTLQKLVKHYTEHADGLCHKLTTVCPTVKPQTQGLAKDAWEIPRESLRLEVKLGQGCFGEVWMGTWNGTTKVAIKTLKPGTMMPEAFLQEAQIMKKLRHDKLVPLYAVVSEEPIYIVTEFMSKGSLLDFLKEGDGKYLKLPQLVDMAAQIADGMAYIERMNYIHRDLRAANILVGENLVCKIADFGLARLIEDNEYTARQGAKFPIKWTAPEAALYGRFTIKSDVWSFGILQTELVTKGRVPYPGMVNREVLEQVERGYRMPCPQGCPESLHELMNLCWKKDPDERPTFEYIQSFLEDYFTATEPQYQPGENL
# Sequence of Peroxisome proliferator-activated receptor alpha (Homo sapiens) (Q07869 whole entry, looked up): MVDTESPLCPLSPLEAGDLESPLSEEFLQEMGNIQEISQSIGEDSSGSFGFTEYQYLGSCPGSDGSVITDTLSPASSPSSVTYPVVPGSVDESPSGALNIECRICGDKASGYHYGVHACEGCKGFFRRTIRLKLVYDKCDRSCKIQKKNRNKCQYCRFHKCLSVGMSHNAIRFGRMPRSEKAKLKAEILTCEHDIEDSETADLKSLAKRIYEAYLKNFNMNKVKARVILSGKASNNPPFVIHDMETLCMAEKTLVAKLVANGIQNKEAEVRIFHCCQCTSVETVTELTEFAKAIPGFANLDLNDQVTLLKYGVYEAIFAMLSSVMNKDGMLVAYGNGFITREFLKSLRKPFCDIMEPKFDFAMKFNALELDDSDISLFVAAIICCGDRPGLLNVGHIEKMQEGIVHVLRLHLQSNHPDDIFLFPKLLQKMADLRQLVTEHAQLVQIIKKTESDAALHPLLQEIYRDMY
# Sequence of Nuclear receptor ROR-gamma (Homo sapiens) (P51449 whole entry, looked up): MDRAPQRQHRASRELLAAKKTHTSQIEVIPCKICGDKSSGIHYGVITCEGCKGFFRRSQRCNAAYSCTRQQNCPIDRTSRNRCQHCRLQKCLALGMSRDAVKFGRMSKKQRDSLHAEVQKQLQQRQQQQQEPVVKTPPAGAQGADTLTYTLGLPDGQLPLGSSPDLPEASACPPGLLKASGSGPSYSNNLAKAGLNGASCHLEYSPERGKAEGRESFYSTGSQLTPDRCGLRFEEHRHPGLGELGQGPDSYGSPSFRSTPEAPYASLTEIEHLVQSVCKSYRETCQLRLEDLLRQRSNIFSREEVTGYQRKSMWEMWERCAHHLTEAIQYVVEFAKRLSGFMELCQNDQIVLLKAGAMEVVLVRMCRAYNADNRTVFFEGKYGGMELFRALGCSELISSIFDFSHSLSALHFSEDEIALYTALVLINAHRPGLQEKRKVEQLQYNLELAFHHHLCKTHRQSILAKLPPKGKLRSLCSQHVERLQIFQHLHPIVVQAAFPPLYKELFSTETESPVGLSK
smiles,measurement,setting,value
c1ccc2[nH]c(-c3cscn3)nc2c1,max response,[1],-1.63% (inactive) and -0.401% (inactive)
same,outcome,[2],inactive
same,max response,[3],-11.8% (inactive) and -19.5% (inactive)
same,max response,[4],16.1% (inactive)
same,max response,[5],-17.6% (inactive) and -12.7% (inactive)
same,"parasite growth, % of DMSO control",[6],11.2%
same,"parasite growth remaining, % of DMSO control (lower = more inhibition)",[7],87.1%
same,"parasite growth, % of control (lower = inhibition)",[8],33.5%
same,"growth, % of control",[9],9.5%
same,"cell viability, % of control (lower = more cytotoxic)",[10],245%
CCOC(=O)C(C)Oc1cccc2c(=O)n(CC(=O)Nc3ccc4c(c3)OCCO4)ccc12 (centres undefined),Potency,[11],inactive
same,outcome,[12],inactive
same,outcome,[13],inactive
same,outcome,[14],inactive
same,outcome,[15],inactive
same,outcome,[16],inactive
same,outcome,[17],inactive
same,max response,[4],9.26% (inactive)
same,"activity, percent of control",[18],97.4%
same,"remaining proliferation (% of control), lower = more inhibition",[19],104%
same,"parasite growth, % of DMSO control",[6],72.1%
same,"parasite growth remaining, % of DMSO control (lower = more inhibition)",[7],92.5%
same,"parasite growth, % of control (lower = inhibition)",[8],81.6%
same,"growth, % of control",[9],96%
same,"cell viability, % of control (lower = more cytotoxic)",[10],102%
C[C@@H](c1ncncc1F)[C@](O)(Cn1cncn1)c1ccc(F)cc1F,"cell viability, % of control (lower = more cytotoxic)",[10],56.5%
S=c1nc[nH]c2nc[nH]c12,Potency,[11],inactive
same,outcome,[12],inactive
same,max response,[4],21.9% (inactive) and -4.09% (inactive)
same,"activity, percent of control",[18],88.8% [at 57.5 µM]
same,"parasite growth, % of DMSO control",[6],68.3%
same,"parasite growth remaining, % of DMSO control (lower = more inhibition)",[7],96%
same,"parasite growth, % of control (lower = inhibition)",[8],6.58%
same,"growth, % of control",[9],55.2%
same,"cell viability, % of control (lower = more cytotoxic)",[10],203%
Cc1ccc(Nc2nccc(N(C)c3ccc4c(C)n(C)nc4c3)n2)cc1S(N)(=O)=O,outcome,[12],inactive
same,max response,[4],45.8% (inactive)
same,"cell viability, % of control (lower = more cytotoxic)",[10],355%
C[C@@H](N)C1CCC(C(=O)Nc2ccncc2)CC1 (some centres undefined),Potency,[11],inactive
same,outcome,[12],inactive
same,outcome,[13],inactive
same,outcome,[14],inactive
same,outcome,[15],inactive
same,outcome,[16],inactive
same,outcome,[17],inactive
same,max response,[4],-0.932% (inactive) and 18% (inactive)
same,"activity, percent of control",[18],103%
same,"remaining proliferation (% of control), lower = more inhibition",[19],94.3%
same,"parasite growth, % of DMSO control",[6],85.6%
same,"parasite growth remaining, % of DMSO control (lower = more inhibition)",[7],91.5%
same,"parasite growth, % of control (lower = inhibition)",[8],78.9%
same,"growth, % of control",[9],72.6%
same,"cell viability, % of control (lower = more cytotoxic)",[10],84.4%
CC1(C)NC(=O)N(c2ccc([N+](=O)[O-])c(C(F)(F)F)c2)C1=O,max response,[1],-2.93% (inactive)
same,outcome,[13],inactive
same,outcome,[14],inactive
same,Potency,[20],inactive
same,max response,[3],-27.8% (inactive)
same,outcome,[15],inactive
same,outcome,[16],inactive
same,outcome,[17],inactive
same,max response,[4],12.7% (inactive) and -11.2% (inactive)
same,max response,[5],-18.9% (inactive)
same,"parasite growth, % of DMSO control",[6],83.6%
same,"parasite growth remaining, % of DMSO control (lower = more inhibition)",[7],106%
same,"parasite growth, % of control (lower = inhibition)",[8],86.1%
same,"growth, % of control",[9],91%
same,"cell viability, % of control (lower = more cytotoxic)",[10],204%
Cc1ccc(C)c(OCCCC(C)(C)C(=O)O)c1,max response,[1],0.635% (inactive) and 1.7% (inactive)
same,outcome,[2],inactive
same,Potency,[20],inactive
same,max response,[3],-1.19% (inactive) and -0.256% (inactive)
same,max response,[4],17.4% (inactive)
same,max response,[5],-0.77% (inactive) and -7.02% (inactive)
same,"parasite growth, % of DMSO control",[6],5.29%
same,"parasite growth remaining, % of DMSO control (lower = more inhibition)",[7],47.3%
same,"parasite growth, % of control (lower = inhibition)",[8],8.19%
same,"growth, % of control",[9],3.44%
same,"cell viability, % of control (lower = more cytotoxic)",[10],120%
CCN(CCO)CCCC(C)Nc1ccnc2cc(Cl)ccc12 (centres undefined),Potency,[11],inactive
same,outcome,[12],inactive
same,max response,[4],-15.7% (inactive)
same,"activity, percent of control",[18],105% and 9.47%
same,"remaining proliferation (% of control), lower = more inhibition",[19],1.3% and -0.152%
same,"parasite growth, % of DMSO control",[6],20.1%
same,"parasite growth remaining, % of DMSO control (lower = more inhibition)",[7],16.9%
same,"parasite growth, % of control (lower = inhibition)",[8],15.4%
same,"growth, % of control",[9],49.8%
same,"cell viability, % of control (lower = more cytotoxic)",[10],86.1%
